# About 410 targets per protein were measured; listed, in parts, are those with the strongest signals and a random draw of the rest.
# B1: Clec39 (Caenorhabditis elegans) (protein)
# chain: MTSFYDNSSSSSKPVPLKTSRAQKIQILIFDNWKLILYGAISTLILVLAIMFSTLFFALPAANCDENSEPTKYYTTNAEITTTITTTNQKTTSTASSHLTTISSSATQIYSESSSSSTSQSTFTQSPPEISTTTIAPSDFSCQHGFTLVNNKCWKLVTSNQARPDADKICNGYGGATLFSIKSEQDNRAMIHFVKGQDIDFLWSGLLCSAGEPISCIWDIENGSTANYSNFADGFPNIVYGNCVYFITSGDEAGQWGNEQCGQVMNFVCELPATFQGKDGCKNNYEKSCYLRFDLNLTVPQAQNFCLEKCANLVSIHSANEVRFIMTIYDFIGEILIGALAPAQDFIYWLDGTPANYNNLKFFYNSTCVHMTVAPGMQNVGKWFTRFCTETGKFLCKRSIKNSCT
# What was measured:
# Test in all cases: glycan array binding signal (z-score within array); higher = stronger binding
# Conditions in all cases: glycan notation: IUPAC condensed, linker removed
# [1] = target: GlcNAc(a1-4)Gal(b1-4)GlcNAc(b1-3)Gal(b1-4)[Fuc(a1-3)]GlcNAc(b1-3)Gal(b1-4)[Fuc(a1-3)]GlcNAc
# Summary of the method: (§1)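 Columns mapping to the same glycan were averaged after glycan names were converted to IUPAC-condensed notation. The data come from 3228 arrays in the Consortium for Functional Glycomics database, limited to those with an available protein sequence. Binding is reported as a within-array Z-score averaged across arrays of one protein sequence and across linkers.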
# [2] = target: GlcNAc(b1-2)[GlcNAc(b1-4)]Man(a1-3)[GlcNAc(b1-2)Man(a1-6)]Man(b1-4)GlcNAc(b1-4)GlcNAc
# Summary of the method: as §1
# [3] = target: GlcNAc(b1-2)[GlcNAc(b1-4)]Man(a1-3)[GlcNAc(b1-4)][GlcNAc(b1-2)Man(a1-6)]Man(b1-4)GlcNAc(b1-4)GlcNAc
# Summary of the method: as §1
# [4] = target: GlcNAc(b1-3)Gal(b1-4)GlcNAc(b1-3)Gal(b1-4)GlcNAc(b1-2)Man(a1-3)[GlcNAc(b1-3)Gal(b1-4)GlcNAc(b1-3)Gal(b1-4)GlcNAc(b1-2)Man(a1-6)]Man(b1-4)GlcNAc(b1-4)GlcNAc
# Summary of the method: as §1
# [5] = target: GlcNAc(b1-3)Gal(b1-4)GlcNAc(b1-3)Gal(b1-4)GlcNAc(b1-3)Gal(b1-4)GlcNAc(b1-2)Man(a1-3)[GlcNAc(b1-3)Gal(b1-4)GlcNAc(b1-3)Gal(b1-4)GlcNAc(b1-3)Gal(b1-4)GlcNAc(b1-2)Man(a1-6)]Man(b1-4)GlcNAc(b1-4)GlcNAc
# Summary of the method: as §1
# [6] = target: GlcNAc(b1-3)[GlcNAc(b1-4)][GlcNAc(b1-6)]GlcNAc
# Summary of the method: as §1
# Kdn(a2-6)Gal(b1-4)GlcNAc = target: Kdn(a2-6)Gal(b1-4)GlcNAc
# Summary of the method: as §1
# [7] = target: Man(a1-2)Man(a1-3)[Man(a1-2)Man(a1-6)]Man
# Summary of the method: as §1
# [8] = target: Man(a1-2)Man(a1-3)[Man(a1-2)Man(a1-6)]Man(a1-6)[Man(a1-2)Man(a1-2)Man(a1-3)]Man
# Summary of the method: as §1
# Man(a1-3)[Man(a1-6)]Man = target: Man(a1-3)[Man(a1-6)]Man
# Summary of the method: as §1
# [9] = target: Neu5Ac(a2-3)Gal(b1-3)GlcNAc(b1-2)[Neu5Ac(a2-3)Gal(b1-3)GlcNAc(b1-4)]Man(a1-6)[Neu5Ac(a2-3)Gal(b1-3)GlcNAc(b1-2)Man(a1-3)]Man(b1-4)GlcNAc(b1-4)GlcNAc
# Summary of the method: as §1
# [10] = target: Neu5Ac(a2-3)Gal(b1-3)GlcNAc(b1-3)Gal(b1-3)GlcNAc
# Summary of the method: as §1
# [11] = target: Neu5Ac(a2-3)Gal(b1-4)GlcNAc(b1-2)Man(a1-3)[GlcNAc(b1-4)][Neu5Ac(a2-3)Gal(b1-4)GlcNAc(b1-2)Man(a1-6)]Man(b1-4)GlcNAc(b1-4)GlcNAc
# Summary of the method: as §1
# [12] = target: Neu5Ac(a2-3)Gal(b1-4)GlcNAc(b1-2)Man(a1-3)[Neu5Ac(a2-6)Gal(b1-4)GlcNAc(b1-2)Man(a1-6)]Man(b1-4)GlcNAc(b1-4)GlcNAc
# Summary of the method: as §1
# [13] = target: Neu5Ac(a2-3)Gal(b1-4)GlcNAc(b1-3)Gal(b1-4)GlcNAc(b1-3)[Neu5Ac(a2-3)Gal(b1-4)GlcNAc(b1-3)Gal(b1-4)GlcNAc(b1-6)]GalNAc
# Summary of the method: as §1
# [14] = target: Neu5Ac(a2-3)Gal(b1-4)[Fuc(a1-3)]GlcNAc(b1-3)GalNAc
# Summary of the method: as §1
# [15] = target: Neu5Ac(a2-3)Gal6S(b1-4)[Fuc(a1-3)]GlcNAc
# Summary of the method: as §1
# [16] = target: Neu5Ac(a2-6)Gal(b1-4)GlcNAc
# Summary of the method: as §1
# [17] = target: Neu5Ac(a2-6)Gal(b1-4)GlcNAc(b1-2)Man(a1-3)[Gal(b1-4)GlcNAc(b1-2)Man(a1-6)]Man(b1-4)GlcNAc(b1-4)GlcNAc
# Summary of the method: as §1
# [18] = target: Neu5Ac(a2-6)Gal(b1-4)GlcNAc(b1-2)Man(a1-3)[GlcNAc(b1-2)Man(a1-6)]Man(b1-4)GlcNAc(b1-4)GlcNAc
# Summary of the method: as §1
# [19] = target: Neu5Ac(a2-6)Gal(b1-4)GlcNAc(b1-2)Man(a1-3)[Neu5Ac(a2-3)Gal(b1-4)GlcNAc(b1-2)Man(a1-6)]Man(b1-4)GlcNAc(b1-4)GlcNAc
# Summary of the method: as §1
# [20] = target: Neu5Ac(a2-6)Gal(b1-4)GlcNAc(b1-6)GalNAc
# Summary of the method: as §1
# [21] = target: Neu5Ac(a2-8)Neu5Ac(a2-3)Gal(b1-3)GalNAc(b1-4)[Neu5Ac(a2-8)Neu5Ac(a2-3)]Gal(b1-4)Glc
# Summary of the method: as §1
# [22] = target: Neu5Ac(a2-8)Neu5Ac(a2-8)Neu5Ac(a2-3)[Gal(b1-3)GalNAc(b1-4)]Gal(b1-4)Glc
# Summary of the method: as §1
# [23] = target: Neu5Ac(b2-6)Gal(b1-4)GlcNAc
# Summary of the method: as §1
# [24] = target: Neu5Gc(a2-3)Gal(b1-3)[Fuc(a1-4)]GlcNAc
# Summary of the method: as §1
binder,measurement,setting,value
B1,glycan array binding signal (z-score),[1],3.59
same,glycan array binding signal (z-score),[2],0.095
same,glycan array binding signal (z-score),[3],0.673
same,glycan array binding signal (z-score),[4],0.778
same,glycan array binding signal (z-score),[5],-0.221
same,glycan array binding signal (z-score),[6],0.102
same,glycan array binding signal (z-score),Kdn(a2-6)Gal(b1-4)GlcNAc,0.204
same,glycan array binding signal (z-score),[7],-0.005
same,glycan array binding signal (z-score),[8],0.088
same,glycan array binding signal (z-score),Man(a1-3)[Man(a1-6)]Man,0.047
same,glycan array binding signal (z-score),[9],0.47
same,glycan array binding signal (z-score),[10],-0.142
same,glycan array binding signal (z-score),[11],1.43
same,glycan array binding signal (z-score),[12],2.22
same,glycan array binding signal (z-score),[13],-0.101
same,glycan array binding signal (z-score),[14],4.34
same,glycan array binding signal (z-score),[15],-1.24
same,glycan array binding signal (z-score),[16],-1.22
same,glycan array binding signal (z-score),[17],0.815
same,glycan array binding signal (z-score),[18],0.613
same,glycan array binding signal (z-score),[19],-0.493
same,glycan array binding signal (z-score),[20],-0.055
same,glycan array binding signal (z-score),[21],1.4
same,glycan array binding signal (z-score),[22],0.076
same,glycan array binding signal (z-score),[23],-0.632
same,glycan array binding signal (z-score),[24],1.01
